Values joined by “and” are separate entries in the source; they are usually repeats but may differ in a detail not shown here. Equal values may be shown once. Inconclusive results are not listed. The source holds several records for some structures; these can differ, active in one and inactive in another. Active and inactive are the calls of the source. Calls follow the shape of the dose curve; as a rule, active = well fitted curve in the direction sought with a large enough effect; inconclusive = small, poorly fitted or top-dose-only effect, or another doubt; inactive = no such curve, though single readings can be large; an effect the other way counts as inactive or inconclusive.
Assays:
[1] = system: HEK293; test: Cytotoxic Profiling of Annotated Libraries Using Quantitative High-Throughput Screening (AID 1296008); settings: Five cell lines viability, CellTiter-Glo ATP luminescence, 48-72 h; max response: active compounds read low; also: nearly all actives have a fitted effect of over 60% in size
In short: (§1)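 Cells exposed to compounds for 48 or 72 hr at 37 degrees Celsius. Viability read as ATP-coupled luminescence with CellTiter-Glo after 10 min at room temperature.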

[2] = system: HaCat; test: as above; settings: Five cell lines viability, CellTiter-Glo ATP luminescence, 48-72 h; max response: active compounds read low
In short: as §1

[3] = system: KB-3-1; test: as above; settings: Five cell lines viability, CellTiter-Glo ATP luminescence, 48-72 h; max response: active compounds read low
In short: as §1

[4] = system: NIH3T3; test: as above; settings: Five cell lines viability, CellTiter-Glo ATP luminescence, 48-72 h; max response: active compounds read low
In short: as §1

[5] = system: HACAT; test: qHTS assay to identify novel small-molecules to repurpose for Merkel cell carcinoma treatment (AID 1296009); settings: MCC and control cell lines, CellTiter-Glo viability, 72 h; series mostly up to 44.8 µM; also: nearly all actives have a fitted effect of over 60% in size
In short: (§2)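 Dose-response viability screen; 72 hr exposure at 37 degree celsius; CellTiter-Glo added, 10 min room temperature, luminescence read; RLUs scaled between no-cell and DMSO wells.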

[6] = system: HEK293T; test: as above; settings: MCC and control cell lines, CellTiter-Glo viability, 72 h; at 44.8 µM (top of the series) unless noted
In short: as §2

[7] = system: MCC-13; test: as above; settings: MCC and control cell lines, CellTiter-Glo viability, 72 h; series mostly up to 46 µM
In short: as §2

[8] = system: MKL-1; test: as above; settings: MCC and control cell lines, CellTiter-Glo viability, 72 h; series mostly up to 46 µM
In short: as §2

[9] = system: MKL-2; test: as above; settings: MCC and control cell lines, CellTiter-Glo viability, 72 h; series mostly up to 46 µM
In short: as §2

[10] = system: UISO; test: as above; settings: MCC and control cell lines, CellTiter-Glo viability, 72 h; series mostly up to 46 µM
In short: as §2

[11] = system: WaGa; test: as above; settings: MCC and control cell lines, CellTiter-Glo viability, 72 h; series mostly up to 46 µM
In short: as §2

[12] = system: C33A; test: Primary qHTS to identify gynecologic anti-cancer compounds using libraries of approved drugs and bioactive compounds (AID 1345084); settings: Gynecologic cancer cell panel viability, ATPlite luminescence, 48 h; series mostly up to 57.5 µM; also: nearly all actives have a fitted effect of over 55% in size
In short: (§3)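 48 h compound exposure at 37 C, 5% CO2; five-point qHTS. ATPlite luminescence readout of cell ATP.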

[13] = system: CASKI; test: as above; settings: Gynecologic cancer cell panel viability, ATPlite luminescence, 48 h; series mostly up to 57.5 µM
In short: as §3

[14] = system: Es-2; test: as above; settings: Gynecologic cancer cell panel viability, ATPlite luminescence, 48 h; series mostly up to 57.5 µM
In short: as §3

[15] = system: HeLa; test: as above; settings: Gynecologic cancer cell panel viability, ATPlite luminescence, 48 h; series mostly up to 57.5 µM
In short: as §3

[16] = system: Hek293T; test: as above; settings: Gynecologic cancer cell panel viability, ATPlite luminescence, 48 h, control line for the selectivity index; series mostly up to 57.5 µM
In short: as §3

[17] = system: JEG-3; test: as above; settings: Gynecologic cancer cell panel viability, ATPlite luminescence, 48 h; series mostly up to 57.5 µM
In short: as §3

[18] = system: MCC-26; test: qHTS assay to identify novel small-molecules to repurpose for Merkel cell carcinoma treatment (AID 1296009); settings: MCC and control cell lines, CellTiter-Glo viability, 72 h; series mostly up to 46 µM; also: nearly all actives have a fitted effect of over 60% in size
In short: as §2

[19] = system: CAOV3; test: Primary qHTS to identify gynecologic anti-cancer compounds using libraries of approved drugs and bioactive compounds (AID 1345084); settings: Gynecologic cancer cell panel viability, ATPlite luminescence, 48 h; series mostly up to 57.5 µM; also: nearly all actives have a fitted effect of over 55% in size
In short: as §3

[20] = system: NIH3T3; test: qHTS assay to identify novel small-molecules to repurpose for Merkel cell carcinoma treatment (AID 1296009); settings: MCC and control cell lines, CellTiter-Glo viability, 72 h; at 44.8 µM (top of the series) unless noted; also: nearly all actives have a fitted effect of over 60% in size
In short: as §2
% is scaled to controls: 0 for no effect and ±100 for the full control effect; potency is read from the fitted curve at half-maximal effect.

Cc1ccc(CN2CCNCC2)cc1NC(=O)CNc1ccc(F)c(F)c1
inactive: max response [1] -5.99% | outcome [1] | outcome [2] | max response [3] 4% | outcome [3] | max response [4] -3.35% and 3.71% | Potency [5] | outcome [6] | Potency [7] | Potency [8] | Potency [9] | Potency [10] | Potency [11] | Potency [12] | Potency [13] | Potency [14] | Potency [15] | Potency [16] | Potency [17]

CNC(=O)CN1CCC(Oc2cc3c(Nc4cccc(Cl)c4F)ncnc3cc2OC)CC1
active: Potency [2] 0.58 µM | Potency [4] 26.4 µM and 16.4 µM | Potency [7] 3.32 µM | Potency [18] 2.64 µM | Potency [10] 0.118 µM
inactive: max response [1] 1% and -0.0643% | max response [2] -148% | max response [3] 4.62% and 3.88% | Potency [9] | Potency [19] | Potency [14] | Potency [15] | Potency [16] | Potency [17]

CC1COC2(CCN(c3nc(=O)c4cc(C(F)(F)F)cc([N+](=O)[O-])c4s3)CC2)O1 (configuration not stated)
inactive: max response [1] 2.26% | outcome [1] | max response [2] 0.136% | max response [3] 8.43% and -3.92% | outcome [4] | outcome [6] | Potency [7] | Potency [8] | Potency [9] | outcome [20] | Potency [10] | Potency [11] | Potency [12] | Potency [19] | Potency [13] | Potency [14] | Potency [15] | Potency [16] | Potency [17]

C1Cc2[nH]nc(-c3nn[nH]n3)c2C1
inactive: max response [1] 2.99% | outcome [1] | max response [2] -5.07% | outcome [2] | max response [3] 5.58% | outcome [3] | outcome [4] | Potency [5] | outcome [6] | Potency [7] | Potency [18] | Potency [8] | Potency [9] | outcome [20] | Potency [10] | Potency [11] | Potency [12] | Potency [19] | Potency [13] | Potency [14] | Potency [15] | Potency [16] | Potency [17]

COc1cc2c(Nc3ccc(NC(=O)c4ccccc4)cc3)ncnc2cc1OCCCN1CCOCC1
active: Potency [1] 23.1 µM | Potency [2] 7.31 µM | Potency [4] 14.6 µM | Potency [12] 25.1 µM
inactive: max response [1] -7.34% | max response [3] -17.8% | Potency [7] | Potency [18] | Potency [9] | Potency [10] | Potency [14] | Potency [16]

COc1cc(-c2nn(C3CCC(N4CCN(C(C)=O)CC4)CC3)c3ncnc(N)c23)ccc1NC(=O)c1cc2ccccc2n1C (configuration not stated)
active: Potency [2] 3.66 µM | Potency [3] 20.6 µM | Potency [8] 3.72 µM | Potency [10] 18.7 µM
inactive: max response [1] -12.7% | max response [2] -22.8% | max response [3] -0.49% | max response [4] -32.1% and -29.8% | Potency [9] | Potency [12] | Potency [14] | Potency [15] | Potency [16] | Potency [17]

C[C@H]1C[C@@H]2[C@@H]([C@@H](O)C[C@@]3(C)[C@H]2CC[C@]3(O)C(=O)CO)[C@@]2(C)C=CC(=O)C=C12
inactive: max response [1] -9.41% | max response [2] -11.8% | max response [3] -1.28% and 2.95% | outcome [4] | Potency [7] | Potency [18] | Potency [8] | Potency [9] | outcome [20] | Potency [10] | Potency [11]

CCNC(=O)Nc1ccc2ncc(Nc3ccc(C)cc3)nc2n1
inactive: max response [1] 1.18% and 1.8% | max response [2] -7.35% and 2.38% | max response [3] -0.0839% | outcome [3] | max response [4] 4.76% and -10.1% | Potency [7] | Potency [12] | Potency [19] | Potency [13] | Potency [14] | Potency [15] | Potency [16] | Potency [17]

O=C(O)[C@H](Cc1c[nH]c2ccccc12)N1C(=O)c2ccccc2C1=O
inactive: outcome [1] | outcome [2] | max response [3] 3.99% | max response [4] 4.64% | Potency [5] | outcome [6] inactive [at 92 µM] | Potency [7] | Potency [18] | Potency [8] | Potency [9] | Potency [10] | Potency [11]

COc1ccc2c(OCc3nnc4ccc(-c5ccccc5)nn34)ccnc2c1
inactive: outcome [1] | outcome [2] | max response [3] -1.11% and 9.78% | max response [4] -4.81% and -9.25% | Potency [5] | outcome [6] | Potency [7] | Potency [18] | Potency [8] | Potency [9] | Potency [10] | Potency [11] | Potency [12] | Potency [13] | Potency [14] | Potency [15] | Potency [16] | Potency [17]

CNC(=O)c1ccc(N2C(=S)N(c3cnc(C#N)c(C(F)(F)F)c3)C(=O)C23CCC3)cc1F
inactive: outcome [1] | max response [2] -2.38% and -0.362% | max response [3] -8.3% | outcome [3] | max response [4] 0.376% | outcome [4] | outcome [6] | outcome [20] | Potency [12] | Potency [19] | Potency [13] | Potency [14] | Potency [15] | Potency [16] | Potency [17]
active: Potency [9] 26.4 µM | Potency [11] 9.35 µM

Reference: PubChem BioAssay (NCATS)
